Experiment [1] addresses Estrogen receptor beta (Homo sapiens) (UniProt Q92731). As to the kind of experiment: qHTS assay to identify small molecule agonists of the estrogen receptor beta (ER-beta) signaling pathway (AID 1259377; active = well fitted activation curve with a large enough effect in the signal ratio in the repeat runs, not every such curve was filed as active; the % refers to the signal ratio). Summed up: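 Screening used GripTite ER-beta-UAS-bla cells held in 2% charcoal-stripped FBS medium. After overnight (16 hr) compound incubation at 37C, beta-lactamase activity was detected with a FRET substrate by fluorescence.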

Experiment [2] can be described thus: qHTS assay to identify small molecule agonists of the androgen receptor (AR) signaling pathway in the presence of an antagonist - cell viability counter screen (AID 1259379). Also: nearly all actives have a fitted effect of over 25% in size. Also: potency is read from the fitted curve at half-maximal effect. In outline:
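Seed MDA-kb2 at 3,000 cells/well; incubate 5 hr, 37C, 0% CO2. Add nilutamide to 3.0uM final, then pin compounds at 15 concentrations. Incubate 16 hr. Add CellTiter-Fluor at 15 hr, read fluorescence after 1 hr.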

Experiment [3] in a line: qHTS assay to identify small molecule agonists of the estrogen receptor beta (ER-beta) signaling pathway - cell viability counter screen (AID 1259380). Also: nearly all actives have a fitted effect of over 30% in size. Also: potency is read from the fitted curve at half-maximal effect. Summed up: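 CellTiter-Glo read, 30 min RT, same wells as bla assay; cells ER-beta-UAS-bla HEK293T; 16 hr compound, 37C; medium 2% charcoal-stripped FBS.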
On the technique in general: In qHTS, concentration-response curves come from the screen itself.

Experiment [4] deals with Androgen receptor (Homo sapiens) (UniProt P10275). As to the kind of experiment: qHTS assay to identify small molecule agonists of the androgen receptor (AR) signaling pathway in the presence of an antagonist (AID 1259381; calls by dose curve; also: nearly all actives have a fitted effect of over 15% in size). Summed up: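 Test compounds at 15 concentrations were incubated for 16hr with MDA-kb2 reporter cells in presence of 3.0uM nilutamide (final). Signal: ONE-Glo luciferase luminescence.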
Sequence of Androgen receptor (Homo sapiens) (P10275 whole entry, looked up): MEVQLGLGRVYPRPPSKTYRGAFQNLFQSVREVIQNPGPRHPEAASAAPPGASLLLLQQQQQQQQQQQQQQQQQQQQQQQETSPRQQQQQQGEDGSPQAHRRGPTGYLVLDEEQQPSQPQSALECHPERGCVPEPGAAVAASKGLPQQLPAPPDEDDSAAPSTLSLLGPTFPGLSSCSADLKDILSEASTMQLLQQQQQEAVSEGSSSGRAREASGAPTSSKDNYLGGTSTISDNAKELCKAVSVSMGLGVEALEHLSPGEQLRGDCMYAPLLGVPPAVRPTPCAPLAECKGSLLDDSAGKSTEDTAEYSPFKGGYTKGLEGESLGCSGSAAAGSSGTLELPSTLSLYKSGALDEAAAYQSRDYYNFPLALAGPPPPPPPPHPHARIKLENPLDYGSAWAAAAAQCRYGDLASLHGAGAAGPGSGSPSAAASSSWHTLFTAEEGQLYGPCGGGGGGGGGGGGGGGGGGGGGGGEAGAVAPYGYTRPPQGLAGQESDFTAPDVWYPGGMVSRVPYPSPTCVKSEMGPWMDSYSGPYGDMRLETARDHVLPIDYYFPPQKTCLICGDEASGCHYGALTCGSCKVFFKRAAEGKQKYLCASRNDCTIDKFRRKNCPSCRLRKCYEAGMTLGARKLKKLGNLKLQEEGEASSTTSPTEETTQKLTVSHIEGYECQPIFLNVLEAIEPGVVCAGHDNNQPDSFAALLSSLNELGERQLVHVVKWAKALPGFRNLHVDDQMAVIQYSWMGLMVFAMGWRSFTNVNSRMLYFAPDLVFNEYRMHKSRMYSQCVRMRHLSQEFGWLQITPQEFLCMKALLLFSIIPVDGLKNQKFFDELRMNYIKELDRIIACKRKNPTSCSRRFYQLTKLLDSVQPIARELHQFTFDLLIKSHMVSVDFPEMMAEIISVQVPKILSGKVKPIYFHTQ

The nature of experiment [5]: qHTS assay to identify small molecule antagonists of the estrogen receptor beta (ER-beta) signaling pathway - cell viability counter screen (AID 1259382). Also: nearly all actives have a fitted effect of over 55% in size. Also: potency is read from the fitted curve at half-maximal effect. Summed up:
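In this multiplexed counter screen, cells were seeded at 2,000 per well in medium with 2% charcoal-stripped FBS and incubated 6 hr before compound and 1nM final E2 were added. Sixteen hours later, ATP-based luminescence reported viability.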

For experiment [6], the target named is Estrogen receptor (Homo sapiens) (UniProt P03372). As to the kind of experiment: qHTS assay to identify small molecule agonists of the estrogen receptor alpha (ER-alpha) signaling pathway in the presence of an antagonist (AID 1259383; calls by dose curve; also: nearly all actives have a fitted effect of over 15% in size; also: potency is read from the fitted curve at half-maximal effect; as to activation: top concentration of the series differs between compounds). Summed up:
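Stably transfected VM7Luc4E2 reporter cells, kept 5 days in charcoal-stripped serum, received ICI-182,780 at 10.0nM final before compound addition. Following 22hr incubation at 37C and 5% CO2, luciferase signal was read by luminescence.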

In experiment [7] the target is Thyrotropin receptor (Homo sapiens) (UniProt P16473). In words: qHTS assay to identify small molecule antagonists of the thyroid stimulating hormone receptor (TSHR) signaling pathway (AID 1259385; calls by dose curve; also: nearly all actives have a fitted effect of over 20% in size; also: potency is read from the fitted curve at half-maximal effect). Summed up:
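Antagonist mode: compound-treated TSHR-expressing HEK293 cells were stimulated with 1.5 ng/mL TSH (final) in presence of Ro20-1724 for 30 min at RT. HTRF cAMP detection after 1 h; each compound tested at 15 concentrations, triplicate.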

A short description of experiment [8]: qHTS assay to identify small molecule agonists of the estrogen receptor alpha (ER-alpha) signaling pathway in the presence of an antagonist - cell viability counter screen (AID 1259386).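 Also: cells exposed to compounds for 22 h at 37 °C before the viability read; nearly all actives have a fitted effect of over 30% in size.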 Also: potency is read from the fitted curve at half-maximal effect. Summed up:
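Viability counter screen using VM7Luc4E2 (full-length ER-alpha, four ERE-luciferase). The cells were treated with compounds alongside ICI-182,780 10.0nM for 22hr, and live-cell protease fluorescence was quantified with CellTiter-Fluor.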

Experiment [9] in a line: qHTS assay to identify small molecule agonists or antagonists of the thyroid stimulating hormone receptor (TSHR) signaling pathway - wild type cell line counter screen (AID 1259384; calls by dose curve). In outline: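 Counter screen in untransfected Hek293: compounds (15-point titration, triplicate) plus phosphodiesterase inhibitor Ro20-1724 added after 18 h plating; 30 min RT. Intracellular cAMP via competitive d2/cryptate immunoassay, 1 h incubation.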

Experiment [10] has as its target Estrogen receptor beta (Homo sapiens) (UniProt Q92731). In words: qHTS assay to identify small molecule antagonists of the estrogen receptor beta (ER-beta) signaling pathway (AID 1259378; active = well fitted inhibition curve with a large enough effect in the signal ratio in the repeat runs, not every such curve was filed as active; the % refers to the signal ratio; also: potency is read from the fitted curve at half-maximal effect). In outline: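 Antagonist mode: compounds added to beta-lactamase reporter HEK293T ER-beta-UAS cells stimulated with E2 (1nM final), 16 hr at 37C. LiveBLAzer B/G FRET substrate, 2 hours room temperature, fluorescence read-out.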

Where “and” joins values, the source holds several entries; their conditions need not be identical. Identical values can stand only once. Results filed as inconclusive are left out. More than one record can exist for a structure, and the calls need not agree. Calls of active or inactive are those of the source. Unless noted, calls follow the shape of the dose curve; as a rule, active = well fitted curve in the direction sought with a large enough effect in the repeat runs; inconclusive = weak or mixed curves; inactive = no such curve, though single readings can be large; an effect the other way counts as inactive or inconclusive.

Sequence of Estrogen receptor beta (Homo sapiens) (Q92731 whole entry, looked up): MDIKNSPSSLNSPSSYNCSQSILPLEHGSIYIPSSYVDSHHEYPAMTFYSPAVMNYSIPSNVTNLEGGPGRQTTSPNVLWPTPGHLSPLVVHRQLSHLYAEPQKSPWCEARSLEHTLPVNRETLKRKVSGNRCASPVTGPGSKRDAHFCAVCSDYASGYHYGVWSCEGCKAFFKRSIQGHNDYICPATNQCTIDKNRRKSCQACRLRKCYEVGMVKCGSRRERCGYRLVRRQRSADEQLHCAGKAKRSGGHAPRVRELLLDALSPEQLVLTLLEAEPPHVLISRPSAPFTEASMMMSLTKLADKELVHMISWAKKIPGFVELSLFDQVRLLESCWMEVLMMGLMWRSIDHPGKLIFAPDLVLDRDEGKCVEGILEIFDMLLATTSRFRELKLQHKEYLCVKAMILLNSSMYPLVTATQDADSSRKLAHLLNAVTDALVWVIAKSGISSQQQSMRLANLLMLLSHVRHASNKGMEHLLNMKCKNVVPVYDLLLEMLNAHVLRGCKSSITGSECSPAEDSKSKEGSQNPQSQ
Sequence of Thyrotropin receptor (Homo sapiens) (P16473 whole entry, looked up): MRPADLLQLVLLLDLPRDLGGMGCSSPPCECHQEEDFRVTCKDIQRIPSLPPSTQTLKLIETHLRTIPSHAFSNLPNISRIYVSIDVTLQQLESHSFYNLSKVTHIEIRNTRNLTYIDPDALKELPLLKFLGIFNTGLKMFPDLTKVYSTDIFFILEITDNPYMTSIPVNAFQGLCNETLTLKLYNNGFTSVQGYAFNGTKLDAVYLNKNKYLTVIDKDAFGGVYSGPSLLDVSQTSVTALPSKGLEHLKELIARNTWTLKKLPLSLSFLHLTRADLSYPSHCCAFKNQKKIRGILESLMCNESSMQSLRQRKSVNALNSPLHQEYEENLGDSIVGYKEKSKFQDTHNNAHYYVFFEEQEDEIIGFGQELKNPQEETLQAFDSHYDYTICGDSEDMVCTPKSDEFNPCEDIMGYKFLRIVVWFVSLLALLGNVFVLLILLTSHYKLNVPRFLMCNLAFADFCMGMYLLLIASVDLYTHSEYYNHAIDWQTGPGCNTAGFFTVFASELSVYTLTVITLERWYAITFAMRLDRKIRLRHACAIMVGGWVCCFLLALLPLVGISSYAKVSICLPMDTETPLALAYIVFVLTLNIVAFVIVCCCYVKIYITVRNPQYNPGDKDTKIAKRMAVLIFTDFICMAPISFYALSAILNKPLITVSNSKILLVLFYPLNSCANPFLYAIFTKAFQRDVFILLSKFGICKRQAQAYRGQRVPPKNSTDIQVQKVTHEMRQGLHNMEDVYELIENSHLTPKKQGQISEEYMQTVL
Sequence of Estrogen receptor (Homo sapiens) (P03372 whole entry, looked up): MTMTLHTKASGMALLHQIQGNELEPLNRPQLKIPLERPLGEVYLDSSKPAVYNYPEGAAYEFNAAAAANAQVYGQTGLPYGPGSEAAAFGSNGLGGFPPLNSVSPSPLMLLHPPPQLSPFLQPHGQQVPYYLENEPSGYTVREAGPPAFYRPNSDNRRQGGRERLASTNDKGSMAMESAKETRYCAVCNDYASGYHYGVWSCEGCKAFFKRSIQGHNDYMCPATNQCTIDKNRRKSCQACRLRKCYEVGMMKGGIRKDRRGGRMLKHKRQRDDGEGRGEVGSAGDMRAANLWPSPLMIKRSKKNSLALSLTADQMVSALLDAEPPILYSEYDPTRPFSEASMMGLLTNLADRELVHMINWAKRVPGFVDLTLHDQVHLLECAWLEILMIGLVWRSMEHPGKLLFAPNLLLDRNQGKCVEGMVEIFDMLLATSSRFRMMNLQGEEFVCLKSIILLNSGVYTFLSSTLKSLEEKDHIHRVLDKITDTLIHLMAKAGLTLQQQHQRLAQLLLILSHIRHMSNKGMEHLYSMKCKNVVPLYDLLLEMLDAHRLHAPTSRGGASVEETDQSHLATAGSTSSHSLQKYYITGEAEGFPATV

In the case of `CC(C)(O)CCC(C)(C)O`, the result in [1] was inactive. The Potency entry in [2], in [3], in experiment [4], in experiment [5], in experiment [6] and in [7] was “inactive” in each case. Besides, the Potency entry in experiment [8] was “inactive”.

Turning to `CCN(CC)C(=O)Nc1ccc(OCC(O)CNC(C)(C)C)c(C(C)=O)c1` (centres undefined), the outcome in experiment [1] was inactive. The Potency entry in [2], in experiment [3], in [4], in experiment [5], in experiment [6] and in experiment [7] was “inactive” in each case. The Potency entry in [8] is “inactive”.

As for `CC(C)CCOC(=O)c1ccc(N(C)C)cc1`, in experiment [1], the result was inactive. For the same compound, the Potency result in [2], in experiment [3], in [5] and in experiment [9] was “inactive” throughout. Besides, in experiment [6], the Potency was 2.98 µM (active).

In the case of `CN1C(=O)c2ccc([N+](=O)[O-])cc2C1=O`, the result in [1] was inactive. Also, the Potency entry in experiment [2], in [3], in experiment [4], in [5], in experiment [6] and in [7] was “inactive” each time. For the same compound, in experiment [8], the Potency entry is “inactive”.

In the case of `CCCCC/C=C/CC1CC(=O)OC1=O` (centres undefined), the Potency result in experiment [2], in experiment [3], in experiment [5], in [6], in experiment [9] and in experiment [7] was “inactive” each time. In addition, the Potency result in experiment [8] is “inactive”.

On to `CCCCCCCCCCCCCC[P+](CCCC)(CCCC)CCCC`, for which the Potency in experiment [2] is 19.2 µM (active) and 15.4 µM (active); in experiment [3], 17.1 µM (active) and 27.3 µM (active); in experiment [5] it was 19.2 µM (active) and 24.3 µM (active); in experiment [7], 54.2 µM (active) and 48.6 µM (active); in experiment [8], 12.1 µM (active) and 17.2 µM (active). Also, the Potency result in experiment [4], in [6] and in experiment [9] was “inactive” each time.

For `COC(c1ccccc1)(c1ccccc1)[C@H](Oc1nc(C)cc(C)n1)C(=O)O`, the outcome in experiment [1] was inactive. Also, the Potency result in [2], in experiment [5], in [9], in experiment [7] and in [8] was “inactive” each time.

`CC1=CC(=O)c2ccccc2C1=O`: the Potency in experiment [2] was 43.3 µM (active); in [3], 24.3 µM (active) and 26.6 µM (active); in [5] it was 24.3 µM (active); in experiment [8], 38.6 µM (active) and inactive. In addition, the Potency result in experiment [4] and in [6] was “inactive” throughout.

As to `c1ccc2c(c1)-c1cccc3c1c-2cc1ccccc13`, the Potency entry in experiment [2], in experiment [3], in experiment [5], in experiment [6], in experiment [9] and in experiment [7] was “inactive” in each case. Besides, the Potency entry in [8] is “inactive”.

Regarding `CCC[C@H](N[C@@H](C)C(=O)N1[C@H](C(=O)O)C[C@@H]2CCCC[C@@H]21)C(=O)OCC`, the Potency result in experiment [2], in experiment [3], in [5], in [6], in [9] and in experiment [7] was “inactive” throughout. The Potency result in experiment [8] is “inactive”.

For the compound `CCn1cc(C(=O)O)c(=O)c2cc(F)c(N3CCNC(C)C3)c(F)c21` (centres undefined), the Potency result in experiment [2], in [3], in [5], in experiment [6], in [9] and in experiment [7] was “inactive” throughout. Besides, the Potency result in experiment [8] was “inactive”.

In the case of `CCCCCCCCCCCCc1ccccc1O`, the Potency was 61.1 µM (active) in experiment [2]; 30.2 µM (active) and 27.3 µM (active) in experiment [3]; 47.9 µM (active) and 43.3 µM (active) in experiment [5]; 68.6 µM (active) in experiment [8]. Besides, the Potency result in [4] was “inactive”.

For `Nc1nc2ccccc2[nH]1`, the Potency entry in experiment [2], in experiment [3], in experiment [5], in [6], in experiment [9] and in experiment [7] was “inactive” in each case. The Potency result in experiment [8] is “inactive”.

As to `CCC(C)(Oc1ccc(C2(c3ccc(OC(C)(CC)C(=O)O)cc3)CCCCC2)cc1)C(=O)O` (centres undefined), the Potency entry in experiment [2], in [3], in experiment [4], in experiment [5], in experiment [6] and in experiment [9] was “inactive” in each case. Also, the Potency entry in [7] and in [8] was “inactive” throughout.

On to `CCCNC(C)C(=O)Nc1ccccc1C` (centres undefined), for which the Potency result in [2], in experiment [3], in experiment [5], in experiment [6], in [7] and in [8] was “inactive” in each case.

As for `CC(=O)CC(=O)Nc1ccc2[nH]c(=O)[nH]c2c1`, the Potency entry in experiment [2], in [3], in experiment [5], in experiment [6], in experiment [9] and in experiment [7] was “inactive” in each case. Also, in experiment [8], the Potency result was “inactive”.

Turning to `NCCO`, the Potency entry in [2], in experiment [3], in experiment [5], in [6], in experiment [9] and in [7] was “inactive” in each case. In experiment [8], the Potency result was “inactive”.

For `CCCC(=O)c1ccccc1`, the Potency entry in experiment [2], in experiment [3], in experiment [4], in [5], in experiment [9] and in [7] was “inactive” throughout. For the same compound, the Potency entry in experiment [8] is “inactive”.

For the compound `C=CC(=O)OCCCCCCOC(=O)C=C`, in [1], the call was inactive. For the same compound, in [3], the Potency was 24.3 µM (active). For the same compound, the Potency result in experiment [4], in experiment [5], in [6], in [9], in experiment [7] and in [8] was “inactive” each time.

Take `CC(=O)CC(C)=O`: the Potency entry in experiment [2], in experiment [3], in [5], in [6], in experiment [9] and in [7] was “inactive” each time. Moreover, in experiment [8], the Potency entry is “inactive”.

With `CC(C)(c1ccccc1)c1ccc(Nc2ccc(C(C)(C)c3ccccc3)cc2)cc1`, the Potency result in experiment [2], in experiment [3], in experiment [5], in [6], in [9] and in [7] was “inactive” each time. The Potency result in experiment [8] was “inactive”.

Consider `CCc1ccc(C(c2ccc(CC)cc2)C(Cl)Cl)cc1`, for which the Potency entry in [2], in [3], in experiment [4], in [5], in experiment [6] and in experiment [9] was “inactive” in each case. Besides, the Potency result in experiment [7] and in [8] was “inactive” throughout.

Turning to `Nc1cc(Cl)c(-c2cc(Cl)c(N)cc2Cl)cc1Cl`, the Potency in experiment [10] is 8.63 µM (active); in experiment [2], 54.4 µM (active) and 48.6 µM (active); in experiment [3], 21.7 µM (active) and 24.3 µM (active); in experiment [5] it was 17.2 µM (active) and 27.3 µM (active). The Potency result in [4], in [6], in experiment [9] and in [8] was “inactive” throughout.

For `CC(N)=O`, the result in experiment [1] was inactive. Also, the Potency entry in experiment [2], in [3], in [5], in [7] and in experiment [8] was “inactive” each time.

In the case of `COc1cc(C(=S)N2CCOCC2)ccc1O`, the Potency entry in experiment [2], in experiment [3], in experiment [4], in experiment [5], in [6] and in experiment [9] was “inactive” each time. For the same compound, the Potency entry in experiment [7] and in experiment [8] was “inactive” each time.

In the case of `O=C(Oc1ccccc1)c1ccccc1O`, the Potency result in [2], in experiment [3], in experiment [5], in experiment [6], in experiment [9] and in experiment [7] was “inactive” in each case. The Potency result in experiment [8] is “inactive”.

The values are drawn from PubChem BioAssay (Tox21).
